What all share (set-up): scale not given: direction of the effect not stated beside the values
The target of assay [1] is Protein translocase subunit SecA (Escherichia coli (strain K12)) (UniProt P10408). Briefly: Assay to Identify E. coli SecA ATPase Inhibitors. In kind it is functional. The following applies: 30 µM.
The target of assay [2] is T1, Ubiquitin-activating enzyme e1, putative (Leishmania donovani (strain BPK282A1)) (UniProt E9BSI1).
T1 sequence (whole entry): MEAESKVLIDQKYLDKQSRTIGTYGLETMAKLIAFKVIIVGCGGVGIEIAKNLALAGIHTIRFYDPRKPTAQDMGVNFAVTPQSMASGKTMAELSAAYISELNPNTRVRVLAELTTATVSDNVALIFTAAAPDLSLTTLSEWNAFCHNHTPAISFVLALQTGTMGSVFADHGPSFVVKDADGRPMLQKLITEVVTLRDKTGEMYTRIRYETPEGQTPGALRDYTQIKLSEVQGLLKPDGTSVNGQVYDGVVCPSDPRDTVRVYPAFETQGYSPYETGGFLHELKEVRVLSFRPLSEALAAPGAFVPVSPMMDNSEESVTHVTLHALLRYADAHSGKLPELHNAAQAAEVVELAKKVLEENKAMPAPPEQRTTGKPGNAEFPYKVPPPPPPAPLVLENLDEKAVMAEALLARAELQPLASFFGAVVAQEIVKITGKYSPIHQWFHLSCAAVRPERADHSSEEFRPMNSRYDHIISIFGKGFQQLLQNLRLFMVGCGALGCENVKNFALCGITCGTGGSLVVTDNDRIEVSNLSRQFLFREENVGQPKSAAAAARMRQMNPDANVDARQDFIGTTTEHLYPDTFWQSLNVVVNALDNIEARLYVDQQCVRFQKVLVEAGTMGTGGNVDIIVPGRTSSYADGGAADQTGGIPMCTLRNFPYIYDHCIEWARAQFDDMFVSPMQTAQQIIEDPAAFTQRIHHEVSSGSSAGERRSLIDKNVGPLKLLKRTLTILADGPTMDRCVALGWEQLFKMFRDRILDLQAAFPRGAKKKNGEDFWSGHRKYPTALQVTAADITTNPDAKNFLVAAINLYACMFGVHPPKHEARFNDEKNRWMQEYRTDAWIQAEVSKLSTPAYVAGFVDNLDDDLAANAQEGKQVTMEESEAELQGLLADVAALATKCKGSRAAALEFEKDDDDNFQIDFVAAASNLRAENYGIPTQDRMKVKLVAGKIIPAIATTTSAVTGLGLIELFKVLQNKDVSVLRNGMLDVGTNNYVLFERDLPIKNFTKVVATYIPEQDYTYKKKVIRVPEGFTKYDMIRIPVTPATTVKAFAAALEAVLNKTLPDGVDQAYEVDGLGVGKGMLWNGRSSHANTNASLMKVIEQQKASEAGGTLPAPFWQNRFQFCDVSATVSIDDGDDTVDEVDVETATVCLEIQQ
Briefly: Leishmania donovani Ubiquitin Activating Enzyme (LdE1). Type of assay: functional. The conditions noted are these: 30 µM.

Assay [3] has as its target AMP-activated protein kinase, AMPK (Homo sapiens) (UniProt P54646+O43741+P54619+Q9UGJ0+Q9Y478+Q13131+Q9UGI9). Briefly: AMP-dependent Kinase enzyme assay. An in vitro enzyme assay that detects ADP turnover that is directly proportional to AMPK activity. This uses naive AMPK that is activated during the assay with MK-8722. Type of assay: functional. The conditions noted are these: 30 µM.

Assay [4] deals with Sialic acid-binding Ig-like lectin 9 (Homo sapiens) (UniProt Q9Y336). Briefly: Hs-Siglec9 ALPHAscreen SOP 20170721. The conditions noted are these: 10 µM.
Chain of Sialic acid-binding Ig-like lectin 9 (Homo sapiens) (Q9Y336 whole entry): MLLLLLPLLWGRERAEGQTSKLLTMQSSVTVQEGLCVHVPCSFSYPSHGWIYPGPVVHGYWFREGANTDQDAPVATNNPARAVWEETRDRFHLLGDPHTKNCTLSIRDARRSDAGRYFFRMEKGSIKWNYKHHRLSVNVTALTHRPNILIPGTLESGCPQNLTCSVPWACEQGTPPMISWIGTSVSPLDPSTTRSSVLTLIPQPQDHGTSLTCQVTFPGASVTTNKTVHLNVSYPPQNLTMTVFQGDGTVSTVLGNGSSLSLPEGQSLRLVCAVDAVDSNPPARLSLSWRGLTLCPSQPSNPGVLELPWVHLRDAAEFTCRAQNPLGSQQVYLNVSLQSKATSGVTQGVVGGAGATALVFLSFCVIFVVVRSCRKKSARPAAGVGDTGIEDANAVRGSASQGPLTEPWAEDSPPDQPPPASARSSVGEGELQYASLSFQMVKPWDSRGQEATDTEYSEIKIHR
The test system of assay [5] is Trypanosoma cruzi. Briefly: Trypanosoma cruzi phosphomannomutase and mannose-1-phosphate guanylyltransferase assay. In kind it is functional. The conditions noted are these: 10 µM.
For assay [6], the target named is T2, Arginase-2, mitochondrial (Homo sapiens) (UniProt P78540).
T2 sequence (whole entry): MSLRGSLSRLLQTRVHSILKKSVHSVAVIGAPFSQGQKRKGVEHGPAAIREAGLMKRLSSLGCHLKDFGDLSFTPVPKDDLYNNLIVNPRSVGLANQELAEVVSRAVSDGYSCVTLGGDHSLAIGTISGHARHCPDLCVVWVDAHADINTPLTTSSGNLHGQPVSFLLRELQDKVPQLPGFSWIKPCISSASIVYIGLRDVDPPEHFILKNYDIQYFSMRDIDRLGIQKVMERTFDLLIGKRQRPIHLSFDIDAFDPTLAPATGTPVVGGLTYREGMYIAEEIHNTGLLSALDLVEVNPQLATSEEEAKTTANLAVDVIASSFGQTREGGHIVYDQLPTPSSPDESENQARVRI
Briefly: in vitro enzyme assay to detect the production of urea directly proportional to the activity of Arginase II. Also: in the data most compounds retested in dose-response had high values. Type of assay: functional. The conditions noted are these: 33.3 µM.

Assay [7] addresses T3, Proteasome subunit beta (Trypanosoma cruzi) (UniProt O96673).
T3 sequence (whole entry): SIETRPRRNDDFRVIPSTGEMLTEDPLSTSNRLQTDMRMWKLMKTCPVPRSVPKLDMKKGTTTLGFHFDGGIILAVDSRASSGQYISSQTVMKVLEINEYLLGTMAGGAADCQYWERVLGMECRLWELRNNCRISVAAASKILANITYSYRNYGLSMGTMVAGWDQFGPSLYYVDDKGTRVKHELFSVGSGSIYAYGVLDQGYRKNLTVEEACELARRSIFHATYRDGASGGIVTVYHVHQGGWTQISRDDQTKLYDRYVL
Briefly: Trypanosoma cruzi proteasome chymotrypsin-like activity (TcProtChymo) assay. Also: in the data most compounds retested in dose-response had high values. The following applies: 9.37 µM. In kind it is functional.

The species named for assay [8] is Homo sapiens. Briefly: To identify inhibition of the IFN signalling (Jak-Stat) pathway via expression of an eGFP reporter gene under the control of an IFN-stimulated response element (ISRE) containing MxA promoter. Type of assay: functional. The following applies: 30 µM.
Assay [9] has as its target T4, Tyrosyl-tRNA synthetase, putative (Trypanosoma cruzi (strain CL Brener)) (UniProt Q4DSP6).
T4 sequence (whole entry): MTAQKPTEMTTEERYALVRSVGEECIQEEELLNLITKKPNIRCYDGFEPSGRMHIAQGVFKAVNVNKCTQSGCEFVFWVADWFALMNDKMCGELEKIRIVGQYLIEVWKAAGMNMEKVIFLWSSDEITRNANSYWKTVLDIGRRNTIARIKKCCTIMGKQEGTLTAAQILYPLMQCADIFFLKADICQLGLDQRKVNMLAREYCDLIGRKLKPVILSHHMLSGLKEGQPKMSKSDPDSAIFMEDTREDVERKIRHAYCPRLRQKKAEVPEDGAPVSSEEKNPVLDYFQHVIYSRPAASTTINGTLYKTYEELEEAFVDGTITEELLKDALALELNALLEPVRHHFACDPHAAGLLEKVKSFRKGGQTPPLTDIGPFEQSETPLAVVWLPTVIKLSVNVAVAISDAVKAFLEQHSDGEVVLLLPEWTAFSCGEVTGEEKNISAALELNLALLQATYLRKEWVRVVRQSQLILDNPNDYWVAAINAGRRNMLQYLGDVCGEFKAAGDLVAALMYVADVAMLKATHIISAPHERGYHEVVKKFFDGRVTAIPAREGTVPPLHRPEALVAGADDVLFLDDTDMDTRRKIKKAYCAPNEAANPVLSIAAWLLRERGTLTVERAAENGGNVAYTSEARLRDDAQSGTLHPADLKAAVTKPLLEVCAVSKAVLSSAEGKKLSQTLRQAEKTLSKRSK
Briefly: Trypanosoma cruzi tyrosyl tRNA synthetase (TcYRS) _High Tyrosine SOP. Also: in the data most compounds retested in dose-response had high values. In kind it is functional. The following applies: 30 µM.

Assay [10] concerns the target T4, Tyrosyl-tRNA synthetase, putative (Trypanosoma cruzi (strain CL Brener)). Briefly: Trypanosoma cruzi tyrosyl tRNA synthetase (TcYRS) SOP. The following applies: 30 µM. Type of assay: functional.
The target of assay [11] is Chromo domain-containing protein 1 (Saccharomyces cerevisiae (strain ATCC 204508 / S288c) (Baker's yeast)) (UniProt P32657). Briefly: ScCHD-1 Enzyme Inhibition Assay. Also: in the data most compounds retested in dose-response had high values. The following applies: 30 µM. In kind it is functional.
Chain of Chromo domain-containing protein 1 (Saccharomyces cerevisiae (strain ATCC 204508 / S288c) (Baker's yeast)) (P32657 whole entry, the tested form may be a part): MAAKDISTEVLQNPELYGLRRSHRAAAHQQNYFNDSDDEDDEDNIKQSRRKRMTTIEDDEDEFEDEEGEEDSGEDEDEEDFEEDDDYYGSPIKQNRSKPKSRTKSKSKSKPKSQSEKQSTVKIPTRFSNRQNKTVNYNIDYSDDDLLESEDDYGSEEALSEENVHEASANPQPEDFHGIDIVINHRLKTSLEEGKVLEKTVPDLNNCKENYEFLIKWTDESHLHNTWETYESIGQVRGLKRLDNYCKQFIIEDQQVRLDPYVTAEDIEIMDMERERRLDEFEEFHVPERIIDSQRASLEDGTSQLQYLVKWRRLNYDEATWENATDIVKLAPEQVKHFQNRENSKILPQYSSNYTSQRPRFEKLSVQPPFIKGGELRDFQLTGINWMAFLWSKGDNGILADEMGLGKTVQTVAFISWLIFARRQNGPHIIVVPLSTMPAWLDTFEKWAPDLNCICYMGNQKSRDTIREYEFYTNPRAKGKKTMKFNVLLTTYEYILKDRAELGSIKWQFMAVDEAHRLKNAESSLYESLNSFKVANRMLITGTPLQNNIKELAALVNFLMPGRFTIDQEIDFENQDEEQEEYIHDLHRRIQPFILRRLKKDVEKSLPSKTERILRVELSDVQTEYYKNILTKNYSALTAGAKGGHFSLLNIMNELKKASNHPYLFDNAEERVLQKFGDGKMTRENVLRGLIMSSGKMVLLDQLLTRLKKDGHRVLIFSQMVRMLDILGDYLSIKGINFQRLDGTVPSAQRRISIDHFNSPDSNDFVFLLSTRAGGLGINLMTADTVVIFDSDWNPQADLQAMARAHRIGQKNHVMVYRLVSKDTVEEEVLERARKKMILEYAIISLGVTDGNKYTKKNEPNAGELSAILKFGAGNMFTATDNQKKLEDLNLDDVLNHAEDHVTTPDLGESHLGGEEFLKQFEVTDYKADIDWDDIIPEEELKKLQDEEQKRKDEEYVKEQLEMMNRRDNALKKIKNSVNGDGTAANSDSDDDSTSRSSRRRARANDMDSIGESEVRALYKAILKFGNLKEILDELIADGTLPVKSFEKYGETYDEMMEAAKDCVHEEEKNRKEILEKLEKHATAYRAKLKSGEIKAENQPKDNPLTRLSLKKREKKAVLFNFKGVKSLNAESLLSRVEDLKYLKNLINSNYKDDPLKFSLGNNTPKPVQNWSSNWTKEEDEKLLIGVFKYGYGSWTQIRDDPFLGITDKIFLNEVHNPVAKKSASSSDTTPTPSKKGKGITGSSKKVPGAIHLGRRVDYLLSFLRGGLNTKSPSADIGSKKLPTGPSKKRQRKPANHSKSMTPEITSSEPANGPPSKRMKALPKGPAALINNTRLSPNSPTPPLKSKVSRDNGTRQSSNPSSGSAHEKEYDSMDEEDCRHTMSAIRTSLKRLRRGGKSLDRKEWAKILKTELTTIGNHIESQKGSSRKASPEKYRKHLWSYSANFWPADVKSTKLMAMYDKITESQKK

For some of these results: Potency and affinity values are given separately.

Chain of Protein translocase subunit SecA (Escherichia coli (strain K12)) (P10408 whole entry): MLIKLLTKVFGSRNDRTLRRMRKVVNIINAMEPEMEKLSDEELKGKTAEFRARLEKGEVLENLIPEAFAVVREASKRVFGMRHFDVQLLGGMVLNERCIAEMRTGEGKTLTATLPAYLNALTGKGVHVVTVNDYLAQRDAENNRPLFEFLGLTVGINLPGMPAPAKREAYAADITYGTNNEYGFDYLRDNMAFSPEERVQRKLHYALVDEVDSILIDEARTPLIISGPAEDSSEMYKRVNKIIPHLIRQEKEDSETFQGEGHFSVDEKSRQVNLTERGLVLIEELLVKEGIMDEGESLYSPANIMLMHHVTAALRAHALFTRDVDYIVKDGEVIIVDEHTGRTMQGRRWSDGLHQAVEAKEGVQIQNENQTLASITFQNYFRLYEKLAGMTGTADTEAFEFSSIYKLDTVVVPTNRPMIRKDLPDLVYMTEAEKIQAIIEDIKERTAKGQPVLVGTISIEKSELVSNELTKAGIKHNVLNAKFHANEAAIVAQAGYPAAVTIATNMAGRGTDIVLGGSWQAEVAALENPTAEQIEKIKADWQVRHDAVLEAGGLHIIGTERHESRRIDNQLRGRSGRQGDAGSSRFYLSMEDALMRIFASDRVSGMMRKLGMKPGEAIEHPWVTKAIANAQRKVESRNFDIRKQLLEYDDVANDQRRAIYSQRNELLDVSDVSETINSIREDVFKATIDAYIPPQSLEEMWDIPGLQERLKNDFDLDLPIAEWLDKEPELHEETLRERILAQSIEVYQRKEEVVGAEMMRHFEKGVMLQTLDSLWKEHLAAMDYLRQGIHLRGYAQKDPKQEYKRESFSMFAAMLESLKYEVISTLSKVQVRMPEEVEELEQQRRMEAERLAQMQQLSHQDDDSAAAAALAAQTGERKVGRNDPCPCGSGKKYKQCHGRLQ

Take `COc1cccc(CCC(=O)N2CCCCC2Cn2cccn2)c1` (stereo unspecified): the Percent Effect in assay [1] was -4.9%; in [2] it was 7.79%; in assay [3], 6.53%; in [4] it was 2.3%; in assay [5], 1.47%; in assay [6] it was 1.9%. Besides, the Percent Effect in [7] was 3.31%; in assay [8] it was 9.7%; in [9], 0.952%; in assay [10], 2.35%; in assay [11] it was -13.2%.
As for `CC(=O)N1CCOCC2(CN(Cc3ccc(C)o3)CCO2)C1` (stereo unspecified), the Percent Effect was -8.61% in assay [1]; 2.67% in [2]; 0.553% in [3]; -4.1% in assay [4]; 0.591% in assay [5]; 0.699% in [6]. The Percent Effect was 1.67% in assay [7]; 17.8% in assay [8]; 3.19% in [9]; 1.28% in assay [10]; -4.82% in assay [11].
For the compound `Clc1cc(CN2CCCC2Cn2cncn2)c2ncccc2c1` (stereo unspecified), the Percent Effect in assay [1] was -4.67%; in assay [2], 2.7%; in assay [3], -1.32%; in assay [4], -0.586%; in [5] it was -2.88%; in [6], -12.4%. In addition, the Percent Effect is 3.95% in assay [7]; -0.129% in assay [8]; 2.97% in assay [9]; 6.1% in [10]; -2.39% in assay [11].
On to `CN(C)C(=O)COC1COC2(CCN(S(C)(=O)=O)CC2)C1` (stereo unspecified), for which the Percent Effect in assay [1] was 0.201%; in [2] it was 13.5%; in assay [3], 1.81%; in [4], -7.02%; in assay [5] it was -1.47%; in assay [6], 9.87%. Further, the Percent Effect in assay [7] was 18.1%; in assay [8], -9.56%; in [9] it was 4.32%; in assay [10], 12.8%; in [11] it was -1.01%.
In the case of `CCCOc1ccc(NC(=O)NCCC(=O)N(C)C)cc1Cl`, the Percent Effect in assay [1] is -2.86%; in [2], 13.7%; in [3], -18.2%; in [4] it was 4.95%; in assay [5], 4.5%; in assay [6], 0.909%. Moreover, the Percent Effect in [7] is 19%; in [8], 12.8%; in assay [9], 4.3%; in assay [10] it was 12.5%; in assay [11], -6.34%.
Regarding `O=C(NCCOc1ccc(F)c(F)c1)NCc1ccncc1`, the Percent Effect in assay [1] is -1.97%; in assay [2] it was 5.41%; in assay [3] it was 0.439%; in assay [4] it was -1.88%; in assay [5] it was -2.32%; in [6], -2.86%. In addition, the Percent Effect in [7] is 11.2%; in assay [8], 14.5%; in [9], -0.529%; in assay [10], 4.88%; in assay [11], -2.73%.
`Oc1nc(N2CCOCC2)nc2c1CCN(Cc1cccnc1)CC2`: the Percent Effect is -4.93% in assay [1]; 6.76% in assay [2]; 7.05% in assay [3]; 1.25% in assay [4]; -1.98% in assay [5]; -3.48% in [6]. The Percent Effect was 5.15% in assay [7]; 3.87% in assay [8]; 4.3% in assay [9]; 11.7% in assay [10]; -8.38% in [11].
Consider `COc1ccc(C)cc1CNCc1ccc(-n2nc(C)cc2C)nc1`, for which the Percent Effect is 0.678% in [1]; 10.5% in assay [2]; 3.46% in assay [3]; 0.511% in assay [4]; -2.82% in assay [5]; 1.15% in assay [6]. Moreover, the Percent Effect is 12.2% in assay [7]; 22.1% in assay [8]; 3.43% in assay [9]; 17.1% in assay [10]; -9.32% in [11].
For `O=C(c1ccc(F)c(F)c1)N1CCCSCC1CN1CCCC1` (stereo unspecified), the Percent Effect in assay [1] is -3.82%; in assay [2], 0%; in assay [3], 4.53%; in [4], -1.26%; in assay [5], 2.86%; in assay [6], -0.645%. Moreover, the Percent Effect in [7] was 8.7%; in [8], -1.06%; in assay [9], 7.41%; in assay [10] it was 16.7%; in assay [11] it was -8.34%.
On to `CC(C)Oc1ncccc1CNC(=O)c1cc[nH]n1`, for which the Percent Effect in assay [1] was -3.9%; in assay [2], 8.11%; in assay [3], 0.642%; in [4], 2.46%; in assay [5], -3.3%; in assay [6], -0.802%. Further, the Percent Effect in [7] was -0.18%; in assay [8], 3.02%; in assay [9], 2.46%; in assay [10], 6.17%; in [11], -2.93%.
For `O=C(NCC(O)c1ccc(F)c(F)c1)c1cccnc1OCC(F)(F)F` (stereo unspecified), the Percent Effect is -4.25% in assay [1]; 19.2% in assay [2]; 10.1% in assay [3]; 8.21% in [4]; 7.94% in assay [5]; -2% in assay [6]. Moreover, the Percent Effect in [7] was 15.8%; in assay [8], 5.47%; in [9], 4.17%; in [10] it was 16.1%; in assay [11], -4.84%.
